# From PubChem BioAssay AID504652 (National Center for Advancing Translational Sciences (NCATS), 2011)
# About 11,000 (3.1%) of roughly 360,000 compounds were called active. This is one part of a sample in which actives are shown more often than they occur. Values without a mark were called inactive. No stated cut-off is given here; in the data, active means activity change below about -30%; inactive means the rest.
# Target: D(1A) dopamine receptor (Homo sapiens) (UniProt P21728)
# Assay: Antagonist of Human D 1 Dopamine Receptor: qHTS
# Conditions: HEK293 TREx D1 cells, calcium flux, dopamine EC80; at 10 µM; hits give low values
# Outline: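 Cells carrying a force-coupled, tetracycline-inducible human D1 receptor report calcium flux. Each well gets a 10 s baseline, compound with 180 s monitoring, then an EC80 dopamine stimulus with a second 180 s kinetic read.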
# On the % scale 0 is the no-effect control and ±100 the full control effect.
# Sequence of D(1A) dopamine receptor (Homo sapiens) (P21728 whole entry, looked up): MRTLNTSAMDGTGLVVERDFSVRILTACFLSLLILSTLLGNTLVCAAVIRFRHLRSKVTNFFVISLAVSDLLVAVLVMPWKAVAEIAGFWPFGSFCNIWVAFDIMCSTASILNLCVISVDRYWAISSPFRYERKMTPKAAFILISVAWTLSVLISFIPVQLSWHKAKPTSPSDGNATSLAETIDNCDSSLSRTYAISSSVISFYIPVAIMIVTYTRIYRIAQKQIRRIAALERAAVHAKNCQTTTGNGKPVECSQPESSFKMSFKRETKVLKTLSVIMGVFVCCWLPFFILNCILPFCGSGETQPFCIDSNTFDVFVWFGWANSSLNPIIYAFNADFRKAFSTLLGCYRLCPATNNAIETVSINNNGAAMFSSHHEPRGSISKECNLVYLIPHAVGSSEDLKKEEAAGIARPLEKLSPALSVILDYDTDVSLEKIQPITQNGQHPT
row,SMILES,"activity change, negative = inhibition"
1,Cc1ccc(CSc2ccc(S(=O)(=O)N3CCCCC3)cn2)cc1,2.76%
2,O=C(NCC(c1cccnc1)N1CCc2ccccc21)c1cccc(C(F)(F)F)c1 (centres undefined),4.34%
3,Cc1ccc(C)n1-c1nnc(N2CCC(C(=O)NCc3ccccc3Cl)CC2)s1,-0.53%
4,CSc1ncc(Cl)c(C(=O)Nc2ccc(S(=O)(=O)N3CCCC(C)C3)cc2)n1 (centres undefined),-5.19%
5,COc1ccc(OC)c(-n2nnc3c(sc4nc(C)c(Br)c(C)c43)c2=O)c1,-6.84%
6,CCOc1ccc(CNC(=O)C2CCN(c3nnc(-n4cccc4CNc4ccc(C)cc4)s3)CC2)cc1OC,4.12%
7,c1ccc2c(c1)OCC(CNc1ncnc3nc[nH]c13)O2 (centres undefined),-86.7% (active)
8,COc1ccc(N2CCN(c3cc(C)nc4nncn34)CC2)cc1,-2.83%
9,CCC(=O)N(Cc1ccccc1)c1ccccn1,-9.42%
10,Cc1ccc(C)c(Cn2c(CCCNC(=O)C3CCCCC3)nc3ccccc32)c1,-4.99%
11,Cc1cccc(C2c3[nH]c4ccccc4c3CCN2C(=O)c2cc(-c3cccn3C)n[nH]2)n1 (centres undefined),8.11%
12,O=C(NCc1ccncc1)c1cccc(NS(=O)(=O)c2ccc(F)c(F)c2)c1,-6.23%
13,CCOCCCNC(=O)c1c(NC(=O)c2nc(SC)ncc2Cl)sc2c1CCCC2,-26.2%
14,Cc1nn(C)c(Oc2ccccc2)c1CCNS(=O)(=O)c1ccc(F)cc1,-5.72%
15,CCOC(=O)c1c(NC(=O)C(C)Sc2c[nH]c3ccccc23)sc2c1CCC2 (centres undefined),4.04%
16,CC(=O)c1sc(NC(=O)CCN2C(=O)C3CC=CCC3C2=O)nc1-c1ccccc1 (centres undefined),2.17%
17,CC(=O)Nc1ccc2nc(SCCOc3cc(C)cc(C)c3)sc2c1,-35.7% (active)
18,Cc1ccc(NC(=O)NC(C)c2c(-n3cccc3)sc(C)c2C)c(C)c1 (centres undefined),-16%
19,O=S(=O)(NC1CCN(S(=O)(=O)c2ccc3c(c2)OCCO3)CC1)c1c(F)cccc1F,-30.3% (active)
20,N#Cc1nc(Nc2cc(F)cc(Cl)c2)nc(NC2CCCC2)n1,-27%
21,COc1ccc(NS(=O)(=O)c2ccc(NC(=O)c3ccc(N(C)S(C)(=O)=O)cc3)cc2)cc1,3.18%
22,O=C(Nc1cccc(O)c1)c1ccc(C(=O)c2ccccc2)o1,-9.29%

row,SMILES,"activity change, negative = inhibition"
1,O=C1Nc2cc(Cl)c(Cl)cc2N(O)N1c1ccccc1Cl,-7.41%
2,N#Cc1c(C(F)(F)F)cc(-c2ccccc2)nc1SCC(=O)N1CCOCC1,7.61%
3,COc1ccc(Cn2ccn(CC(=O)Nc3cc(C)ccc3C)c(=O)c2=O)cc1,10.1%
4,S=C(NCC1COc2ccccc2O1)Nc1ccc(Br)cc1 (centres undefined),-47.7% (active)
5,Cc1ccc(C2CCN(C(=O)c3cnn(-c4ccccc4Cl)c3C3CCN(C(=O)OC(C)(C)C)CC3)C2)cc1 (centres undefined),6.31%
6,COc1cc2c(cc1OC)C(COc1ccc(F)cc1)N(C(=O)c1ccccc1F)CC2 (centres undefined),1.87%
7,COc1ccc(NC(C(=O)Nc2cccc(C(C)=O)c2)c2ccccc2)cc1 (centres undefined),0.474%
8,CN(Cc1ccccc1)C(=O)c1cccc(C(=O)N(C)Cc2ccccc2)c1,-2.18%
9,CCOC(=O)c1c(CN2CCOCC2)n(-c2ccccc2)c2ccc(O)cc12,2.3%
10,COc1ccc(C(=O)NCCn2nc(C)cc2C)cc1OC1CCN(C(C)=O)CC1,1.96%
11,O=C(OCCN=C1NS(=O)(=O)c2ccccc21)c1cccc([N+](=O)[O-])c1,-6.81%
12,CCOC(=O)c1ccccc1NC(=O)c1sc2nc(-c3ccc(F)cc3)cn2c1C,6.46%
13,O=C(CC(NCc1cccnc1)C(=O)O)Nc1ccc(O)cc1 (centres undefined),0.451%
14,COc1ccccc1NC(=O)CSc1oc(-c2ccco2)nc1S(=O)(=O)c1ccc(Br)cc1,-50.6% (active)
15,CC(=O)Nc1ccc(NS(=O)(=O)c2cc(C)sc2C)cc1,-48.1% (active)
16,CCOc1cc(C(=S)N2CCOCC2)ccc1OS(=O)(=O)c1ccc(Br)cc1,-30.6% (active)
17,N#Cc1ccc(-c2cccs2)nc1SCc1ccc(Br)cc1,-3.69%
18,CCc1ccc(C(=O)N2CCN(S(=O)(=O)c3sc(C(=O)O)c(C)c3C(=O)O)CC2)cc1,-68.6% (active)
19,O=C(Nn1cnnc1)c1ccc([N+](=O)[O-])cc1,-2.94%
20,Cc1ccc(C)c(S(=O)(=O)N2CC(=O)Nc3ccccc32)c1,-34.4% (active)
21,Cc1cccc(NC(c2cccc(F)c2)c2ccc3ccc(C)nc3c2O)n1 (centres undefined),-16.7%
22,COc1ccccc1CNC(=O)CCn1c(=O)c2ccccc2n(CC(=O)Nc2cccc(Cl)c2)c1=O,-3.25%
